Cycloheximide cs = Cycloheximide Counterscreen for Small Molecule Inhibitors of Shiga Toxin | cell reporter, cycloheximide protein synthesis inhibition counterscreen | max response, % | 300,000 compounds, 12% hits | AID 2314, 2010; in the data active = max response mostly above about 13%, no sharp cut-off; inactive = mostly below about 14%; note: read at 38.3 µM for the half of the compounds with a filed dose; 0% is about no effect
Shiga toxin inh = A qHTS for Small Molecule Inhibitors of Shiga Toxin; Vero cells, Shiga toxin protein synthesis inhibition reporter; inhibition, % at 38.7 µM; 290,000 compounds, 9.2% hits; in the data active = inhibition mostly above about 28%, no sharp cut-off; inactive = mostly below about 43%; note: 0% is about no effect
Pf growth 96h = Primary qHTS for delayed death inhibitors of the malarial parasite plastid, 96 hour incubation; AID 504834, 2011; P. falciparum luciferase reporter growth, 96 h; Potency, µM (doses to about 28.7 µM), for the others: top-dose activity change, negative = inhibition, usual class: inhibitors; 320,000 compounds, 6.9% hits; note: potency is the fitted concentration of half-maximal effect; % is set by controls: 0 for no effect and ±100 for the full control effect
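Erythrocytes infected with luciferase-expressing P. falciparum were dispensed at 2% hematocrit and 0.05% parasitemia (final), then incubated with compounds 96 hours at 37 C in 5% CO2. Luminescence after detection reagent addition reported growth.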
HCMV antiviral = qHTS Assay for inhibitors of the human cytomegalovirus (HCMV) | HFF cells, HCMV-luciferase reporter, 72 h; active compounds read low | activity change, negative = inhibition, % at 57.5 µM | 410,000 compounds, 4.5% hits; in the data active = activity change below about -60%; inconclusive = no clear call, values can overlap the other calls; inactive = above about -39%; note: % is set by controls: 0 for no effect and ±100 for the full control effect
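After 16 h attachment at 37C, HFF cells received test compound and HCMV-luciferase (1 PFU/cell); reporter luminescence read 72 h later, data normalized against buffer-only and known inhibitor Salinomycin.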
Pf growth 48h = Primary qHTS for delayed death inhibitors of the malarial parasite plastid, 48 hour incubation. Potency, µM (series often up to 28.7 µM), for inactives: at the top dose activity change, negative = inhibition, actives largely listed as inhibitors. AID 504832, 2011. 310,000 compounds, 5.9% hits. P. falciparum luciferase growth in erythrocytes, 48 h; note: potency is the fitted concentration of half-maximal effect; % is set by controls: 0 for no effect and ±100 for the full control effect
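Growth was read as firefly luciferase luminescence after a 48 h, 37 C, 5% CO2 exposure of compounds to reporter-bearing P. falciparum cultures (0.1% parasitemia, 2% hematocrit final) in Albumax-supplemented RPMI 1640.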
Starred values were filed as active, the others as inactive; ! = a repeat was not active; [ ] = remark or other dose. Most compounds without a hit are left out; they make up all but 20% or so of the library. Unless noted, calls come from the whole dose curve; as a rule, active = well fitted inhibition curve with a large enough effect; inconclusive = small, poorly fitted or top-dose-only effect, or another doubt; inactive = no such curve, though single readings can be large or run the other way.

For CCOC(=O)C1=C[C@@]2(CC)CCCN3CCc4c(n1c1ccccc41)[C@H]32 the results were Pf growth 96h -1% and Pf growth 48h 6µM*.
For CC(C)Cn1c(=O)c2c(nc3n2CCCN3CCc2ccccc2)n(C)c1=O the results were Cycloheximide cs -7, Shiga toxin inh -8, Pf growth 96h 7%[5.75 µM], HCMV antiviral 11 and Pf growth 48h 5.2µM*.
Screening COc1cc2c(cc1OC)CN(C(=O)c1cccc(S(=O)(=O)N3CCc4ccccc43)c1)CC2 returned Pf growth 96h 12µM*, HCMV antiviral inconclusive and Pf growth 48h 10µM*.
Screening C(=N\NC1=Nc2cccc3cccc1c23)/c1cccnc1 returned Cycloheximide cs 40*, Shiga toxin inh 72*, Pf growth 96h -17%, HCMV antiviral 4 and Pf growth 48h 112%.
CC(C)(C)C(=O)CN1C(=O)NC2(CCc3ccccc32)C1=O (stereo not given) was read as Cycloheximide cs -2, Shiga toxin inh 18, Pf growth 96h 2%, HCMV antiviral 16 and Pf growth 48h 12%.
Screening Cc1ccc(NC(=O)CSc2nc3ccccc3c3nc4ccccc4n23)cc1 returned Cycloheximide cs -3, Shiga toxin inh -7, Pf growth 96h -20%, HCMV antiviral -87* and Pf growth 48h 0%.
`Cc1nc2c(C)cccc2c(SC(=N)N)c1CC=C(Cl)Cl` gave Cycloheximide cs 1, Shiga toxin inh 2, Pf growth 96h -1%, HCMV antiviral 14 and Pf growth 48h -1%.
CCCOc1ccc(/C=N/NC(=O)CN2CCCCC2)cc1 was read as Cycloheximide cs -2, Shiga toxin inh -2, Pf growth 96h 8%, HCMV antiviral 14 and Pf growth 48h inconclusive.
`CNC(=O)N(C1=NCC(C)(C)S1)c1ccc(F)c(Cl)c1` gave Cycloheximide cs -5, Shiga toxin inh 1, Pf growth 96h 7.4µM* and HCMV antiviral 42.
O=C(NCCNc1ccccc1[N+](=O)[O-])c1cc(F)c(F)cc1Cl was read as Cycloheximide cs 50*, Shiga toxin inh 154*, Pf growth 96h 30%, HCMV antiviral 77 and Pf growth 48h 36%.
For O=C(NCCCN1CCOCC1)c1cc(C(=O)C2CCCCC2)c[nH]1 the results were Cycloheximide cs -5, Shiga toxin inh -5, Pf growth 96h 0%, HCMV antiviral -8 and Pf growth 48h 10µM*.
For CC(C)c1ccc(-c2csc(NC(=O)c3cccs3)c2C(=O)O)cc1 the results were Cycloheximide cs 15, Shiga toxin inh 34*, Pf growth 96h 44%, HCMV antiviral -23 and Pf growth 48h 2%.
`Cc1ccc(S(=O)(=O)c2cc3c(=O)n4cccc(C)c4nc3n(C3CCCCC3)c2=N)cc1` gave Cycloheximide cs 0, Shiga toxin inh -9, Pf growth 96h 58% and Pf growth 48h -9%.
Screening Cc1ccc(NC(=O)c2sc3nc(-c4cc5ccccc5oc4=O)[nH]c(=O)c3c2C)c(C)c1 returned HCMV antiviral 16.
For O=C(Nc1ccc(Cl)cc1)C1=Cc2ccccc2OC1 the results were Cycloheximide cs 83*, Shiga toxin inh 68*, Pf growth 96h -16% and HCMV antiviral 59.
Screening COc1ccc(NC(=O)c2ccccc2S(=O)c2ccccc2C#N)cc1 (stereo not given) returned Cycloheximide cs -7, Shiga toxin inh -10, Pf growth 96h 30%[1.15 µM], HCMV antiviral -14 and Pf growth 48h 0%.
For O=C(Cn1cnc2c(oc3ccccc32)c1=O)Nc1ccccc1C(F)(F)F the results were HCMV antiviral 17.
CCCCCCCCCCCCCCCCOP(=O)([O-])OCC[N+](C)(C)C was read as Pf growth 96h 7.6µM* and Pf growth 48h inconclusive.
For S=C(NCc1cccnc1)Nc1ccc2c(c1)OCO2 the results were Cycloheximide cs 27*, Shiga toxin inh 41, Pf growth 96h 0%, HCMV antiviral 126 and Pf growth 48h 42%.
Screening O=C(c1nc2ccccc2s1)N1CCSCC1 returned Cycloheximide cs 29*, Shiga toxin inh 135*, HCMV antiviral 107 and Pf growth 48h 99%.
For NNC(=O)CN1C(c2ccc(Cl)cc2)=Nc2ccc(Br)cc2C1c1ccccc1 (stereo not given) the results were Cycloheximide cs -3, Shiga toxin inh -16, Pf growth 96h 34%, HCMV antiviral 76 and Pf growth 48h 8.3µM*.
Screening FC(F)(F)c1ccc(C2=Nc3ccccc3NC(c3cccs3)=N2)cc1 returned HCMV antiviral 22.
Screening O=C1CSC(=Nc2ccc(Cl)cc2)N1Cc1cccnc1 returned Cycloheximide cs -1, Shiga toxin inh 3, Pf growth 96h inconclusive, HCMV antiviral -26 and Pf growth 48h 6%.
CCN(Cc1ccccc1)C(=O)CSc1nc(C)cc(C)c1C#N was read as Cycloheximide cs -5, Shiga toxin inh -14, Pf growth 96h 10µM*, HCMV antiviral inconclusive and Pf growth 48h inconclusive.
COc1ccc(OCCOC(=O)c2cccc(-n3cnnn3)c2)cc1 was read as Cycloheximide cs 14*, Shiga toxin inh 14, Pf growth 96h 15µM*, HCMV antiviral 68 and Pf growth 48h 53%.
Screening CCCS(=O)(=O)NC(=O)C1(C)CCN(C(=O)c2c(C)noc2C)C1 (stereo not given) returned HCMV antiviral -5.
`CCCCCn1c(CNC(=O)c2cccs2)nc2ccccc21` gave Cycloheximide cs 0, Shiga toxin inh 4, Pf growth 96h 0.59µM*, HCMV antiviral 3 and Pf growth 48h inconclusive.
Screening [N-]=[N+]=NCCN1CCN(Cc2ccccc2)CCC1=O returned Cycloheximide cs -4, Shiga toxin inh 16, Pf growth 96h 34%, HCMV antiviral 6 and Pf growth 48h 54%.
For N#Cc1nc(Cl)c(Cl)c(NN)c1Cl the results were Cycloheximide cs 0, Shiga toxin inh 30, Pf growth 96h -9%, HCMV antiviral -18 and Pf growth 48h -22%.
For O=C(NCc1ccco1)c1ccc(C(F)(F)F)cc1 the results were Cycloheximide cs 2, Shiga toxin inh 13, Pf growth 96h 11%, HCMV antiviral -30 and Pf growth 48h 10%.
For COc1ccc(-n2nc3ccc(N)cc3n2)cc1 the results were HCMV antiviral 73.
For CN(C(=O)Cn1cc(S(=O)(=O)Cc2ccccc2Cl)c2ccccc21)c1ccccc1 the results were HCMV antiviral 0.

From PubChem BioAssay
